The whole screen tested about 5,500 compounds, of which about 2,000 (36%) were called active. Roughly 18% stayed inconclusive and do not appear here. Rule as the data show it: active = normalized growth mostly below about 0.91 (no sharp cut-off); inconclusive = no clear call, values can overlap the other calls; inactive = mostly above about 0.92. The list shows a part of the results.
Test: chemical genetic growth profiling, strain panel (AID 1159580);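 also: tested at 20 µM; growth read once vehicle control cultures reached saturation at 30 °C; 1 = growth at the plate median or of vehicle wells; lower values mean less growth of the strain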
Settings: S. cerevisiae deletion strains, growth OD

Measured: normalized growth

CCC(c1ccc(O)cc1)C(CC)c1ccc(O)cc1 (stereo not drawn)
active: locus YAL026C, strain drs2, active compounds read low 0.835 | locus YAL030W, strain snc1, active compounds read low 0.918 | locus YBR009C, strain hhf1, active compounds read low 0.77 | locus YCL011C, strain gbp2, active compounds read low 0.858 | locus YDR069C, strain doa4, active compounds read low 0.894 | locus YDR137W, strain rgp1, active compounds read low 0.415 | locus YDR159W, strain sac3, active compounds read low 0.723 | locus YEL003W, strain gim4, active compounds read low 0.891 | locus YER015W, strain faa2, active compounds read low 0.901 | locus YGL173C, strain kem1, active compounds read low 0.825 | locus YGL240W, strain doc1, active compounds read low 0.863 | locus YHR013C, strain ard1, active compounds read low 1.21 [resistant] | locus YJL095W, strain BCK1 (second series), active compounds read low 0.799 | locus YJL129C, strain trk1, active compounds read low 0.675 | locus YJL164C, strain tpk1, active compounds read low 0.687 | locus YJL166W, strain qcr8, active compounds read low 0.812
inactive: locus YAL013W, strain DEP1, active compounds read low 0.998 | locus YAL021C, strain ccr4, active compounds read low 0.93 | locus YBL061C, strain skt5, active compounds read low 0.982 | locus YBR021W, strain FUR4, active compounds read low 0.972 | locus YBR023C, strain chs3, active compounds read low 0.966 | locus YBR171W, strain sec66, active compounds read low 0.993 | locus YBR229C, strain ROT2, active compounds read low 0.993 | locus YBR231C, strain swc5, active compounds read low 0.989 | locus YBR279W, strain paf1, active compounds read low 0.95 | locus YCL016C, strain dcc1, active compounds read low 0.95 | locus YCL029C, strain bik1, active compounds read low 0.987 | locus YCL061C, strain MRC1, active compounds read low 0.958 | locus YCL069W, strain vba3, active compounds read low 0.951 | locus YCR088W, strain abp1, active compounds read low 0.974 | locus YDL005C, strain med2, active compounds read low 0.92 | locus YDL035C, strain GPR1, active compounds read low 0.914 | locus YDL040C, strain nat1, active compounds read low 0.998 | locus YDL074C, strain BRE1, active compounds read low 0.878 | locus YDL101C, strain DUN1, active compounds read low 0.989 | locus YDL134C, strain PPH21, active compounds read low 0.998 | locus YDL185W, strain tfp1, active compounds read low 0.995 | locus YDL192W, strain arf1, active compounds read low 0.969 | locus YDR001C, strain nth1, active compounds read low 0.997 | locus YDR101C, strain arx1, active compounds read low 0.968 | locus YDR150W, strain NUM1, active compounds read low 1.01 | locus YDR162C, strain NBP2, active compounds read low 0.931 | locus YDR195W, strain ref2 1.02 | locus YDR297W, strain sur2, active compounds read low 0.923 | locus YDR318W, strain mcm21, active compounds read low 0.944 | locus YDR334W, strain swr1, active compounds read low 1.02 | locus YDR335W, strain msn5, active compounds read low 0.938 | locus YDR388W, active compounds read low 0.966 | locus YDR392W, strain spt3, active compounds read low 0.743 | locus YDR502C, strain sam2, active compounds read low 0.959 | locus YEL037C, strain rad23, active compounds read low 1 | locus YEL061C, strain CIN8 (second series), active compounds read low 1 | locus YEL061C, strain CIN8, active compounds read low 1 | locus YER016W, strain bim1, active compounds read low 0.94 | locus YER110C, active compounds read low 1.01 | locus YER111C, strain swi4, active compounds read low 1 | locus YER155C, strain BEM2 (second series), active compounds read low 0.942 | locus YER155C, strain BEM2, active compounds read low 1.02 | locus YER167W, strain BCK2, active compounds read low 0.972 | locus YFR010W, strain ubp6, active compounds read low 0.957 | locus YGL078C, strain dbp3, active compounds read low 0.976 | locus YGL086W, strain mad1, active compounds read low 0.958 | locus YGL167C, strain pmr1, active compounds read low 0.987 | locus YGL227W, strain vid30, active compounds read low 0.994 | locus YGL248W, strain PDE1, active compounds read low 0.998 | locus YGL253W, strain hxk2, active compounds read low 0.953 | locus YGR078C, strain PAC10, active compounds read low 0.952 | locus YGR135W, strain pre9, active compounds read low 0.968 | locus YGR229C, strain SMI1, active compounds read low 0.813 | locus YGR252W, strain gcn5, active compounds read low 0.902 | locus YHR027C, strain rpn1, active compounds read low 0.933 | locus YHR030C, strain SLT2, active compounds read low 0.993 | locus YHR079C, strain IRE1 (second series), active compounds read low 0.971 | locus YHR094C, strain hxt1, active compounds read low 0.999 | locus YHR129C, strain ARP1, active compounds read low 1.01 | locus YHR142W, strain chs7, active compounds read low 0.911 | locus YHR200W, strain rpn10, active compounds read low 0.981 | locus YIL073C, strain SPO22, active compounds read low 0.951 | locus YIL125W, strain kgd1, active compounds read low 0.994 | locus YIR030C, strain dcg1, active compounds read low 1.01 | locus YJL092W, strain hpr5, active compounds read low 0.967 | locus YJL095W, strain BCK1, active compounds read low 0.855 | locus YJL115W, strain asf1, active compounds read low 1.02 | locus YJL134W, strain LCB3, active compounds read low 0.999 | locus YJL154C, strain vps35, active compounds read low 0.996 | locus YJL168C, strain set2, active compounds read low 0.994 | locus YJL187C, strain SWE1 (second series), active compounds read low 0.964 | locus YJR043C, strain POL32, active compounds read low 0.999
